NPC1 promoter act: activators of NPC1 promoter; Huh7 NPC1 promoter luciferase reporter, 24 h; Potency, µM (top dose mostly 9.22 µM), for inactives: at the top dose activation, hits mostly activators; 320,000 tested, 2.4% active; AID 485313; note: % of control where 0% means no effect; nearly all actives have a fitted effect of over 60% in size
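Readout is luciferase luminescence, reflecting NPC1 promoter activation in stably transfected Huh7 cells after 24 h compound exposure at 37 °C in reduced-serum medium with 10% FBS.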
ELG1 DNA repair: blocks ELG1-dependent DNA repair in HEK293T cells. HEK293T ELG1-luciferase reporter, luminescence, 16 h; DNA damage induced by 5-fluorouridine. Potency, µM (series often up to 46.1 µM), for inactives: top-dose activity change, negative = inhibition, usual class: inhibitors. 330,000 tested, 2.3% active. AID 504467; note: % is set by controls: 0 for no effect and ±100 for the full control effect; nearly all actives have a fitted effect of over 55% in size
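Reporter activity after DNA damage by 5-fluorouridine is monitored. Compound-treated cells incubate 16 hr at 37 °C, then ONE-Glo is added for 30 min before luminescence reading.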
Rab9 promoter act: Rab9 promoter activation. Huh7 Rab9 promoter-luciferase reporter, luminescence, 24 h. Potency, µM (doses to about 9.22 µM), without a hit: at the top dose activation, negative = inhibition, actives largely listed as activators. AID 485297. 320,000 tested, 2.8% active; note: % of control where 0% means no effect; nearly all actives have a fitted effect of over 60% in size
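Promoter activation is measured as luciferase luminescence in Huh7 cells stably transfected with a Rab9 promoter–luciferase construct, following 24 h compound exposure at 37 °C and 10 min reagent incubation at ambient temperature.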
FLuc counter: firefly luciferase modulation, counter-screen for miR-21 project. P08659. purified FLuc, Km substrates, luminescence inhibition. Potency, µM (highest dose often 57.5 µM), inactives show top-dose activity change, negative = inhibition, usual class: inhibitors. 360,000 tested, 6.9% active. AID 588342;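 note: plate controls were vehicle for no effect and reference inhibitor for full effect; nearly all actives have a fitted effect of over 55% in size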
Target sequence (P08659 whole entry, looked up): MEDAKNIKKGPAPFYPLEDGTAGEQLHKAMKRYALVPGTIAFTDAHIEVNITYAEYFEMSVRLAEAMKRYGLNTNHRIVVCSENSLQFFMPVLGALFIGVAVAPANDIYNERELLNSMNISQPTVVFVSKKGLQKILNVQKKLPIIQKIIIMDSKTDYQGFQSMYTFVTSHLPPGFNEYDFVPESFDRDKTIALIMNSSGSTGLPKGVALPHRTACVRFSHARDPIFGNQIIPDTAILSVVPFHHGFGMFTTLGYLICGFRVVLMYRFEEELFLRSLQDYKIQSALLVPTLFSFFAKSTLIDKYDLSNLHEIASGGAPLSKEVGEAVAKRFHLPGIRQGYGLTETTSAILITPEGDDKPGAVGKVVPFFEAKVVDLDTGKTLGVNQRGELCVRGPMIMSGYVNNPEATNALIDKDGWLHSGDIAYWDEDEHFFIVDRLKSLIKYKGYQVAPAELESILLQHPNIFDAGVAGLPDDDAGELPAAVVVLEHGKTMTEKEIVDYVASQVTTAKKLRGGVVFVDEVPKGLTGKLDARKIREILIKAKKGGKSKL
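Biochemical qHTS of compounds, final roughly 60 µM downward over six points, against 10 nM purified firefly luciferase using Km concentrations of substrates (10 uM D-luciferin, 10 uM ATP) in Tris acetate pH 7.5 buffer; luminescence output.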
ELG1 genotoxic: genotoxicity induction in ELG1-luciferase HEK293T cells; HEK293T ELG1-luciferase reporter, luminescence, 16 h; Potency, µM (series often up to 46 µM), for inactives: at the highest dose activity change, positive = activation, actives largely listed as activators; 330,000 tested, 1.3% active; note: % of control where 0% means no effect; nearly all actives have a fitted effect of over 60% in size
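HEK293T cells expressing luciferase-tagged ELG1 were exposed to compound or DMSO vehicle for 16 hr at 37 °C and 5% CO2. Luciferase activity was then measured with ONE-Glo after 30 min at room temperature.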
SMN2 splice up: SMN2 splice variant enhancement. HEK293 SMN2-luciferase splicing reporter, luminescence, 30-36 h. AID 1458. Potency, µM (top dose mostly 46.1 µM), for inactives: at the top dose activity change, positive = activation, usual class: activators. 210,000 tested, 2.8% active; note: % of control where 0% means no effect; nearly all actives have a fitted effect of over 55% in size
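HEK293 cells carry an SMN2 minigene-luciferase reporter in which exon 7 inclusion puts luciferase in frame. Cells were seeded at 2000 cells/well, attached for 10-12 hours, then exposed to compounds for 30-36 hours at 37C before ONE-Glo luminescence.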
* = called active by the depositor; ? = inconclusive; nt = not tested or not shown. Sampled rows, rich in hits. Any-hit rate of the full collection: about 9.2%. Calls come from the whole dose curve; as a rule, active = well fitted curve in the direction sought with a large enough effect; inconclusive = small, poorly fitted or top-dose-only effect, or another doubt; inactive = no such curve, though single readings can be large; an effect the other way counts as inactive or inconclusive. Potency is the fitted concentration of half-maximal effect.

SMILES	NPC1 promoter act	ELG1 DNA repair	Rab9 promoter act	FLuc counter	ELG1 genotoxic	SMN2 splice up
COc1ccc(C(=O)n2cnc3ccccc32)cc1[N+](=O)[O-]	0%	-9%	0%	-1%	0%	nt
O=C(Nc1cc(-c2ccccc2)[nH]n1)c1ccccc1F	1.8µM*	?	1.4µM*	8.5µM*	?	nt
Cc1cccc(C)c1NC(=O)c1ccc(-c2ccc(Cl)cc2Cl)o1	6%	13µM*	-11%	-1%	-30%	-3%
Cc1ccc(C(=O)Oc2ccc(C(=O)COC(=O)c3cnccn3)cc2)cc1	-4%	2%	0%	3%	6%	2%
O=c1cc(-c2ccccc2)nc2nc(SCc3ccccc3)[nH]n12	1%	9%	8%	27µM*	12%	6%
Cc1nnc(C)n1/N=C/c1cc2ccccc2nc1Cl	-1%	4%	-4%	-3%	5%	17%
COc1ccc(/C=C2\SC(=S)N(CCC(=O)NC3C=CS(=O)(=O)C3)C2=O)cc1 (stereo not given)	2%	28%	-8%	5.4µM*	12%	nt
Cn1cc(Cl)c(C(=O)Nc2nc3ccc(Cl)cc3s2)n1	2.8µM*	?	1.4µM*	3.4µM*	?	22µM*
NC(=O)c1c(NC(=O)c2cnccn2)sc2c1CCCC2	?	?	2µM*	2.7µM*	?	?
Cc1ccc(Nc2nc(-c3sc(N)nc3C)cs2)cc1	0.79µM*	-1%	2.2µM*	2.1µM*	?	nt
CC(=O)Nc1ccc(S(=O)(=O)N/N=C/c2ccc(C)s2)cc1	17%	?	?	11µM*	?	?
CN1CCN(/C=C2\SC(=S)NC2=O)CC1	-2%	10%	1%	-1%	2%	10%
CCOC(=O)C1CCCN(CCC(=O)Nc2cccc(Cl)c2C)C1 (stereo not given)	-1%	2%	5%	-1%	1%	nt
O=C(Oc1ccc(/C=N/O)cc1)c1ccccc1	0%	11%	?	12µM*	2%	11%
N=c1n(CCN2CCCCC2)c2ccccc2n1CC(=O)c1ccc(Cl)c(Cl)c1	1%	?	1%	-5%	-2%	nt
Cc1cccc(NC(=O)c2nc[nH]c2C(=O)NC2CCN(C(=O)OC(C)(C)C)CC2)c1	-1%	26µM*	-5%	3%	-9%	nt
COC(=O)C(NC(C)=O)(Nc1ccc(C)cn1)C(F)(F)F (stereo not given)	0%	20%	-3%	-2%	0%	nt
CC(C)Oc1ccc(C(=O)Nc2ccc(Cl)c(S(=O)(=O)Nc3ccc(Cl)cc3)c2)cc1	-2%	?	1%	15µM*	-10%	-70%
O=C(NNC(=O)c1csc(-c2cccnc2)n1)c1ccccc1	12%	-18%	-3%	?	1%	nt
O=C(CSc1ccc2ccccc2c1)Nc1nc2ccccc2[nH]1	-3%	14%	-9%	3%	15%	nt
Cc1cc([N+](=O)[O-])cnc1NC(C)c1ccccc1 (stereo not given)	-4%	-5%	-1%	-2%	-4%	-35%
O=C(/C=C/c1cccc(Oc2ccccc2)c1)N1CCOCC1	?	?	1.6µM*	15µM*	?	nt
CCOc1ncccc1C(=O)Nc1cccc(S(=O)(=O)N2CCCCC2)c1	0%	11µM*	-7%	6%	0%	nt
Cc1ccc(C)c(OCc2cc(C(=O)N3CC[C@H](O)C3)no2)c1	30%	?	2.5µM*	12µM*	?	nt
COc1ccc(C(=O)N2CCN(S(=O)(=O)c3ccc(C)cc3C)CC2)cc1OC	0%	?	-2%	-2%	1%	-12%
SMILES	NPC1 promoter act	ELG1 DNA repair	Rab9 promoter act	FLuc counter	ELG1 genotoxic	SMN2 splice up
CCCNC(=O)c1c(NC(=O)c2ccc(C)cc2)sc2c1CCCCC2	nt	nt	nt	-3%	nt	-14%
COc1ccc(Cl)cc1NC(=O)c1cn(C2CCCC2)c(=O)c2c1c1ccccc1n2C	nt	nt	nt	-2%	nt	0%
Cc1ccccc1C1CCCN(C(=O)c2cc(COc3c(F)cccc3F)on2)C1 (stereo not given)	-3%	0%	-6%	0%	-6%	nt
CC(=O)c1ccc(N=Nc2ccc(C)cc2)cc1	0.32µM*	?	0.32µM*	0.95µM*	0.46µM*	1.3µM*
O=C(Cc1cccs1)N/N=C/C(Cl)=C/c1ccccc1	?	?	3.5µM*	-10%	?	?
CCOc1ccc(-c2nc(-c3ccccc3)no2)cc1OCC	?	?	?	13µM*	?	-3%
CN1CCN(NC(=O)CC(C)(C)C)CC1	-1%	1%	-5%	0%	0%	16%
CCN1C(=O)C2(C(C#N)=C(N)Oc3n[nH]c(-c4ccc(Cl)cc4)c32)c2ccccc21 (stereo not given)	-2%	0%	-9%	-1%	-1%	10%
N/C(CS(=O)(=O)c1ccccc1)=N\OC(=O)c1ccc(F)cc1	-1%	?	6%	6%	?	nt
COc1ccc(OCC(=O)Nc2ccc3c(c2)CCC3)cc1	-6%	19%	16%	nt	-1%	nt
CCC(=O)N(Cc1cc(=O)[nH]c2ccccc12)c1ccccc1	2%	-11%	-2%	0%	0%	nt
Cc1ccc(C(=O)Nc2ccccc2N2CCCC2)s1	-1%	6%	3%	?	-3%	nt
COCc1nnc(NC(=O)c2cccc(NC(=O)c3ccccc3)c2)s1	13%	6%	16%	19µM*	-1%	nt
